ELG1 repair inh = blocks ELG1-dependent DNA repair in HEK293T cells. HEK293T ELG1-luciferase reporter, luminescence, 16 h; DNA damage induced by 5-fluorouridine. Potency, µM (highest dose often 46.1 µM), for inactives: top-dose activity change, negative = inhibition, actives largely listed as inhibitors. hit rate 2.3% among 330,000. AID 504467; further: on the % scale 0 is the no-effect control and ±100 the full control effect; nearly all actives have a fitted effect of over 55% in size
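Cells (2,000 per well) received 5-fluorouridine plus test compound or DMSO and were incubated 16 hr at 37 °C, 5% CO2. Luciferase activity was read by luminescence 30 min after ONE-Glo addition; signal suppression marked inhibition of damage-induced ELG1 function.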
FLuc counter = firefly luciferase modulation, counter-screen for miR-21 project; purified FLuc, Km substrates, luminescence inhibition; hit rate 6.9% among 360,000; P08659; Potency, µM (series often up to 57.5 µM), for the others: top-dose activity change, negative = inhibition, most hits filed as inhibitors;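 further: plate controls were vehicle for no effect and reference inhibitor for full effect; nearly all actives have a fitted effect of over 55% in size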
Target sequence (P08659 whole entry, looked up): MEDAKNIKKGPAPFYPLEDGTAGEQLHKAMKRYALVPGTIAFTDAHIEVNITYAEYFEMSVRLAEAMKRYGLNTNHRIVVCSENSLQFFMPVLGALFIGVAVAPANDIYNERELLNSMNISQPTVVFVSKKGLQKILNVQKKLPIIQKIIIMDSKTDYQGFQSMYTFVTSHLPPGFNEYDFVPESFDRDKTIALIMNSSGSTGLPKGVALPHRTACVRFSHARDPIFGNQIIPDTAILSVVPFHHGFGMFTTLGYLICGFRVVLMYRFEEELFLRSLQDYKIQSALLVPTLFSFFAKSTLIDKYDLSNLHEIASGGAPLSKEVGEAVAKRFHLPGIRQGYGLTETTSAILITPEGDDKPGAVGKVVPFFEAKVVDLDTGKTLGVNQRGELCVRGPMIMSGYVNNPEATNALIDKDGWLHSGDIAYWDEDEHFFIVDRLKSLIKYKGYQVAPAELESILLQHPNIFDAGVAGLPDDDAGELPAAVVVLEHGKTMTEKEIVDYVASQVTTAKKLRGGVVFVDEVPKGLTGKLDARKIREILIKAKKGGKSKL
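Purified P. pyralis luciferase (10nM final) with 10uM D-luciferin and 10uM ATP (Km levels) in 50mM Tris acetate pH 7.5, 10mM Mg acetate, 0.01% Tween-20, 0.05% BSA; qHTS 6-point titration, ~60 µM downward; luminescence read.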
Rab9 prom act = activates the Rab9 promoter; hit rate 2.8% among 320,000; Huh7 Rab9 promoter-luciferase reporter, luminescence, 24 h; AID 485297; Potency, µM (highest dose often 9.22 µM), without a hit: at the top dose activation, negative = inhibition, actives largely listed as activators; further: % of control where 0% means no effect; nearly all actives have a fitted effect of over 60% in size
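Luciferase signal after 10 min detection reagent at ambient indicates Rab9 promoter upregulation; stably transfected Huh7 cells were treated 24 h with compound in DMSO at 37 °C, 5% CO2.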
SMN2 splice enh = SMN2 splice variant enhancement; HEK293 SMN2-luciferase splicing reporter, luminescence, 30-36 h; Potency, µM (series often up to 46.1 µM), inactives show at the highest dose activity change, positive = activation, most hits filed as activators; hit rate 2.8% among 210,000; further: % of control where 0% means no effect; nearly all actives have a fitted effect of over 55% in size
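HEK293 cells carry an SMN2 […]–luciferase reporter in which exon 7 inclusion puts luciferase in frame. Cells were plated 10-12 h before compound addition, then incubated 30-36 h at 37C. ONE-Glo luminescence was read; sodium butyrate at 4.5 mM final served as control.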
ELG1 genotoxic = induces genotoxicity in HEK293T cells with luciferase-tagged ELG1; HEK293T ELG1-luciferase reporter, luminescence, 16 h; Potency, µM (doses to about 46 µM), for the others: at the top dose activity change, positive = activation, most hits filed as activators; hit rate 1.3% among 330,000; AID 504466; further: % of control where 0% means no effect; nearly all actives have a fitted effect of over 60% in size
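ELG1-luciferase HEK293T cells, 2,000/well; compound pinned in; 16 hr, 37 °C, 5% CO2; ONE-Glo, 30 min RT; luminescence on CCD imager.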
NPC1 promoter act = activators of NPC1 promoter. Huh7 NPC1 promoter luciferase reporter, 24 h. Potency, µM (series often up to 9.22 µM), for the others: at the highest dose activation, actives largely listed as activators. hit rate 2.4% among 320,000. AID 485313; further: % of control where 0% means no effect; nearly all actives have a fitted effect of over 60% in size
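In 1536-well qHTS, Huh7 cells harboring an NPC1 promoter–luciferase construct received compound for 24 h; activation was quantified by luminescence following luciferase reagent addition.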
An asterisk follows results filed as active; ? = inconclusive; · = no result given; [ ] = remark or other dose. In the library only some 9.2% were active in any assay of this set; here they are far more common. The call rests on the fitted dose curve; in most records, active means well fitted curve in the direction sought with a large enough effect; inconclusive means small, poorly fitted or top-dose-only effect, or another doubt; inactive means no such curve, though single readings can be large; an effect the other way counts as inactive or inconclusive. Potency means the concentration at half of the fitted maximal effect.

SMILES	ELG1 repair inh	FLuc counter	Rab9 prom act	SMN2 splice enh	ELG1 genotoxic	NPC1 promoter act
COc1ccc(-n2cnnc2SCC(=O)Nc2cc(C(C)(C)C)nn2-c2ccccc2)cc1	21µM*	3%	-3%	-17%	-19%	1%
COc1ccc(C(O)Cn2ccsc2=NC(C)=O)cc1 (stereo not drawn)	9%	-1%	-1%	·	16%	-20%
Cc1ccc(C(=O)Nc2cccc(-c3ccc(N4CCOCC4)nn3)c2)cc1[N+](=O)[O-]	?	?	3.2µM*	·	?	?
COc1cc(SC)ccc1C(=O)Nc1ccc2c(c1)OCCO2	?	0.54µM*	0.89µM*	5.6µM*	?	?
Cc1ccc(O)c(-c2cc(-c3ccccc3F)[nH]n2)c1	?	13µM*	0%	11µM*	11µM*	-2%
CC1=C(C(=O)OC2CCCC2)C(c2ccccc2C(F)(F)F)CC(=O)N1 (stereo not drawn)	·	-1%	·	-1%	·	·
Cc1ccc(S(=O)(=O)NCCC(=O)NNC(=O)COc2ccccc2Cl)cc1C	1%	-1%	-9%	·	-4%	7%
CC/C=C\C/C=C\C/C=C\C/C=C\C/C=C\CCCC(=O)O	·	·	·	-11%	·	·
Cn1c(N/N=C/c2c[nH]c3ccccc23)nc2ccccc21	?	1.5µM*	?	-109%	7%	?
O=C(NCCOc1ccc(F)cc1)C1CCC(=O)N(CCN2CCOCC2)C1 (stereo not drawn)	-5%	?	7%	·	4%	9%
CCOc1cc(C2Nc3ccccc3NC3=C2C(=O)CC(C)(C)C3)ccc1O (stereo not drawn)	13%	0%	1%	·	0%	?
c1ccc(-c2nc3ccccc3nc2-c2ccccn2)nc1	6%	-6%	0%	39%	0%	2%
O=C(c1ccc(Br)cc1)N1CCC(C(=O)N2CCN(c3ccccc3)CC2)CC1	?	-4%	1%	·	-11%	-5%
O=c1[nH]c(-c2ccc(Cl)cc2)nc(=S)[nH]1	10%	?	-1%	·	0%	-1%
CCOc1ccc(-n2c(SCC(=O)Nc3cccc(Cl)c3)nc3c(oc4ccccc43)c2=O)cc1	·	-2%	·	-6%	·	·
COc1cccc(-c2cc(C(=O)N3C(C)CCCC3C)no2)c1 (stereo not drawn)	?	11µM*	3.2µM*	14µM*	7.1µM*	5µM*
Cc1ccc(-n2ncc3c(N4CCN(Cc5ccccc5)CC4)ncnc32)cc1Cl	·	-11%	·	·	·	·
O=C(O)c1ccc2nc3c(nc2c1)-c1ccccc1C3=O	?	15µM*	?	8%	3%	14%
COc1ccc(/C=C/c2c(-c3ccc(OC)cc3)oc3ccccc23)cc1	15%	-11%	0%	·	-1%	6%
O=C(N/N=C/c1cc(Br)c(O)c(Br)c1)c1cc2c(ccc3ccccc32)o1	-5%	3µM*	0%	·	-1%	1%
COc1ccc(CCN2CC(C(=O)Nc3ccccc3F)CC2=O)cc1OC (stereo not drawn)	?	-11%	-1%	·	5%	1%
CCOC(=O)N1CCN(C(=O)CSc2nnc(-c3ccc(C)c(C)c3)o2)CC1	?	?	5%	-7%	1%	0%
O=C(N/N=C/C(Br)=C\c1ccccc1)c1ccc2nc[nH]c2c1	?	12µM*	1%	?	11%	2%
CC(C)NC(=O)c1cc(-c2ccc3c(c2)OCO3)on1	?	3.8µM*	0.63µM*	·	?	0.56µM*
CCN1CCN(C(=O)c2cc(COc3ccc(C(C)=O)cc3OC)on2)CC1	?	12µM*	3.2µM*	·	?	2.2µM*
SMILES	ELG1 repair inh	FLuc counter	Rab9 prom act	SMN2 splice enh	ELG1 genotoxic	NPC1 promoter act
COc1ccc(NC(=O)Nc2ccccn2)cc1OC	?	19µM*	19%	·	?	24%
Cc1cc(C(=O)CSc2n[nH]c(N)n2)c(C)n1-c1cccc(F)c1	?	24µM*	?	?	?	28%
COCCNC(=O)c1cc2c(s1)-c1ccc(Cl)cc1SC2	?	6µM*	2.2µM*	·	?	2.5µM*
O=C(NN=C1CCN(Cc2ccccc2)CC1)c1cc2ccccc2cc1O	18%	?	5%	13%	1%	-1%
Cc1ccc(C2C(C#N)=C(N)Oc3c2sc2ccccc32)o1 (stereo not drawn)	8%	13µM*	1%	5%	?	0%
O=C(Cc1ccccc1)Nc1ccc(CN2CCOCC2)cc1	?	?	?	22µM*	12µM*	?
CC(C)(C)c1cc(Br)ccc1OCC(=O)Nc1ncn[nH]1	12%	0%	-4%	-23%	2%	-4%
CC(=O)c1ccccc1NC(=O)c1ccc(N2CCCC2=O)cc1	16%	7.6µM*	?	·	?	27%
O=C(c1ccc2c(=O)n(C3CCCC3)c(=S)[nH]c2c1)N1CCCCCC1	1.8µM*	-11%	-38%	-4%	-10%	-29%
CN(C)c1ccc(/C=N\Nc2ccccn2)cc1	?	0.95µM*	0.63µM*	·	5.2µM*	0.89µM*
CN1CCC(N(C)C(=O)/C(C#N)=C/c2ccccc2)CC1	?	0%	-4%	·	1%	-4%
Cc1ccc(C(=O)Nc2cccc(C(=O)NC3CCCC3)c2)cc1	-5%	12µM*	?	·	-7%	?
COc1cc(OC)c(OC)cc1CNC(=O)c1ccc(COc2ccccc2)cc1	10µM*	-12%	-5%	·	-12%	0%
CC(OC(=O)c1ccc(NS(=O)(=O)c2ccc3[nH]c(=O)[nH]c3c2)cc1)C(=O)Nc1ccc(Cl)cc1 (stereo not drawn)	?	-4%	-5%	-5%	-5%	-2%
C=CCOn1c(C)c(C(C)=O)c2c3nonc3ccc21	10µM*	-3%	-6%	-36%	-10%	0%
O=C(Nc1ccc2[nH]ccc2c1)c1ccccc1	?	3.4µM*	1.4µM*	·	?	0.56µM*
Cc1ccccc1-c1nc2cc(N)ccc2o1	?	2.4µM*	0.35µM*	6.3µM*	?	0.89µM*
Cc1c(/C=C/C(=O)c2ccc(Cl)s2)cnn1C	?	1.5µM*	?	9%	?	?
COc1cc(/C=N/NC(=O)c2nc(-c3ccccc3)n(-c3ccccc3)n2)ccc1O	?	?	1%	-9%	1%	3%
O=C(NCCc1c[nH]c2ccccc12)c1ccc(Cl)cc1	?	11µM*	2.8µM*	·	?	1.8µM*
CC(=O)Nc1ccc(S(=O)(=O)NCCSCc2cccc(Cl)c2)cc1	-24%	0%	-5%	-21%	-3%	-6%
Cc1[nH]nc2cn[nH]c12	13µM*	0%	-1%	6%	-15%	8%
COc1ccc(OC)c(CN2CCN(CCc3ccccc3)C(CCO)C2)c1 (stereo not drawn)	0%	1%	0%	·	-3%	-2%

Screening results from PubChem.
